The values below come from PubChem BioAssay (NCATS).

Test [1] is described as follows: qHTS profiling of the MIPE4 collection as inhibitors of Plasmodium falciparum (3D7) proliferation (AID 743344). As to conditions: P. falciparum 3D7 in erythrocytes, SYBR Green DNA fluorescence, 72 h; at 28.5 µM unless noted. The method in brief: (§1)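 Parasite DNA was quantified by SYBR Green I fluorescence (ex 485, em 535 nm) after overnight lysis in saponin/Triton buffer at room temperature. Cultures at 0.3% parasitemia and 2.5% hematocrit were first exposed to compound for 72 h at 37 C; signals were normalised to artemisinin (0.29 uM) and vehicle wells.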
(In qHTS, concentration-response curves come from the screen itself.)

Test [2] is described as follows: qHTS profiling of the MIPE4 collection as inhibitors of Plasmodium falciparum (DD2) proliferation (AID 743345). The settings on record: P. falciparum Dd2 in erythrocytes, SYBR Green DNA, 72 h; at 28.5 µM unless noted. The procedure, abridged: as §1
Test [3] in a line: qHTS profiling of the MIPE4 collection as inhibitors of Plasmodium falciparum (HB3) proliferation (AID 743347).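 Note: plate controls were DMSO vehicle wells for no effect and artemisinin wells for full effect.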 The settings on record: P. falciparum HB3 in erythrocytes, SYBR Green DNA, 72 h; at 28.5 µM unless noted. The procedure, abridged:
as §1

Test [4] is described as follows: High-throughput drug toxicity screening in the BPDCN cell line Gen2.2 (AID 1224824).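 Note: cells exposed to compounds for 48 h before reading.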 The settings on record: Gen2.2 BPDCN cells; at 45.8 µM (top of the series) unless noted. The method in brief:
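Readout is ATP luminescence from Gen2.2 cells after two days of drug exposure in serum-containing medium at 37 °C. Values express percent activity, with vehicle defining full signal and 9.2 uM bortezomib defining zero.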

The nature of test [5]: High-throughput drug toxicity screening in the BPDCN cell line Cal-1 (AID 1224825). As to conditions: Cal-1 BPDCN cell viability, qHTS; at 45.8 µM (top of the series) unless noted. The procedure, abridged: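 CellTiter-Glo luminescence after 48 h compound exposure; percent activity scaled with DMSO as 100% and bortezomib (9.2 uM final) as 0%. Cal-1 cells seeded at 500/well in RPMI, 10% FBS, no phenol red.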

A short description of test [6]: qHTS profiling for inhibitors of Plasmodium falciparum (DD2) proliferation (AID 743323). As to conditions: lower = more inhibition; at 28.7 µM (top of the series). The method in brief: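 Parasite proliferation measured via DNA-dye fluorescence, as uninfected erythrocytes lack DNA. Cultures at 0.3% parasitemia and 2.5% hematocrit incubated 72 h with compound; signal scaled between vehicle and 0.29 uM artemisinin wells.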

The nature of test [7]: qHTS profiling for inhibitors of Plasmodium falciparum (HB3) proliferation (AID 743324).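 Note: 100% = DMSO vehicle wells and 0% = artemisinin-treated control wells.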 The settings on record: Plasmodium falciparum HB3 blood-stage proliferation; at 28.7 µM (top of the series). The method in brief:
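SYBR Green fluorescence (485 ex/535 em) of lysed cultures, incubated overnight at room temperature in the dark, quantifies parasite DNA. Infected erythrocytes at 0.3% parasitemia and 2.5% hematocrit were exposed 72 h; values normalized to DMSO and 0.29 uM artemisinin controls.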

A short description of test [8]: qHTS profiling of the MIPE4 collection as inhibitors of Plasmodium falciparum (DD2) proliferation (Rep 2) (AID 743346). The settings on record: P. falciparum Dd2 in erythrocytes, SYBR Green DNA, 72 h; at 28.5 µM unless noted. The method in brief: as §1
Test [9] in a line: qHTS profiling for inhibitors of Plasmodium falciparum (3D7) proliferation (AID 743322).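 Note: infected erythrocytes exposed to compound for 72 h before lysis; 100% = DMSO vehicle wells and 0% = 0.29 µM artemisinin.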 As to conditions: P. falciparum 3D7 proliferation; at 28.7 µM (top of the series). The method in brief: as §1

`CNC(=O)c1ccc(N2C(=S)N(c3cnc(C#N)c(C(F)(F)F)c3)C(=O)C23CCC3)cc1F` displayed a parasite growth, % of DMSO control in test [1] of 41%. Moreover, the parasite growth remaining, % of DMSO control (lower = more inhibition) in test [2] is 79.8%. Also, the growth, % of control in test [3] came out at 41.2%. This compound had a cell viability, % of control (lower = more cytotoxic) in test [4] of 7.43%. Further, the viability (% of control) in test [5] worked out at 3.32%.
Take `COC(=O)Nc1ccc(-c2nc(N3CCOCC3)c3cnn(C4CCN(Cc5cccnc5)CC4)c3n2)cc1`: the parasite growth, % of DMSO control in [1] was 5.62%. Further, in test [2], the parasite growth remaining, % of DMSO control (lower = more inhibition) is 7.48%. Also, the growth, % of control in test [3] stood at 4.59%. This compound registered a cell viability, % of control (lower = more cytotoxic) in test [4] of 4.27%. The viability (% of control) in [5] was 3.04%.
`Cn1c(CNc2ccc(C(=N)N)cc2)nc2cc(C(=O)N(CCC(=O)O)c3ccccn3)ccc21` yielded a parasite growth, % of DMSO control in test [1] of 98.6% [at 9.64 µM]. The compound also gave a parasite growth remaining, % of DMSO control (lower = more inhibition) in [2] of 91.9% [at 9.64 µM]. In test [3], this compound gave a growth, % of control of 87.7% [at 9.64 µM]. In test [5], the viability (% of control) is 105% [at 23.2 µM].
As for `N#CCNC(=O)c1ccc(-c2ccnc(Nc3ccc(N4CCOCC4)cc3)n2)cc1`, in test [6], the activity, percent of control was found to be 14%. The compound also came in with a remaining proliferation (% of control), lower = more inhibition in [7] of 10.2%. In test [1], this compound returned a parasite growth, % of DMSO control of 4.16%. The parasite growth remaining, % of DMSO control (lower = more inhibition) in test [2] came to 12.8%. Also, in test [8], the parasite growth, % of control (lower = inhibition) came out at 13.1%. Also, the growth, % of control in test [3] came to 4.94%. Besides, in [5], the viability (% of control) is 32.6%.
The compound `COc1cc2c(NC3CCN(C(C)C)CC3)nc(C3CCCCC3)nc2cc1OCCCN1CCCC1` came in with a parasite growth, % of DMSO control in [1] of 5.09%. This compound also registered a parasite growth remaining, % of DMSO control (lower = more inhibition) in test [2] of 6.68%. In [8], this compound gave a parasite growth, % of control (lower = inhibition) of 10.3%. The same compound gave a growth, % of control in [3] of 4.41%. In test [5], the viability (% of control) was 4.14%.
`Cc1cc(Nc2cc(N3CCN(C)CC3)nc(Sc3ccc(NC(=O)C4CC4)cc3)n2)n[nH]1`: in [9], the remaining parasite growth % (stronger effect = lower value) was 39.3%. The compound further displayed an activity, percent of control in test [6] of 68.3%. The compound also returned a parasite growth, % of DMSO control in [1] of 11.5%. The compound further came in with a parasite growth remaining, % of DMSO control (lower = more inhibition) in [2] of 16%. Besides, the parasite growth, % of control (lower = inhibition) in [8] was found to be 22.4%. In test [3], the growth, % of control turned out to be 2.93%. Further, the viability (% of control) in test [5] was 12.3%.
For `Cc1ccc2nc(NC(=O)CSc3nc4c(c(=O)n3-c3ccccc3)SCC4)sc2c1`, the parasite growth, % of DMSO control in [1] was 29.9%. Besides, the parasite growth remaining, % of DMSO control (lower = more inhibition) in test [2] came to 82.9%. In [8], this compound showed a parasite growth, % of control (lower = inhibition) of 72.4%. In addition, in test [3], the growth, % of control is 42.3%. Moreover, the viability (% of control) in [5] amounted to 15.8%.
In the case of `COc1cccc(Nc2c(C(N)=O)cnc3c(C)cc(S(=O)(=O)c4cccc(C(=O)N(C)C)c4)cc23)c1`, in test [1], the parasite growth, % of DMSO control stood at 37.9% [at 9.64 µM]. In addition, in test [2], the parasite growth remaining, % of DMSO control (lower = more inhibition) stood at 90.5% [at 9.64 µM]. Also, the parasite growth, % of control (lower = inhibition) in test [8] amounted to 40% [at 9.64 µM]. This compound displayed a growth, % of control in [3] of 90% [at 9.64 µM]. For the same compound, the viability (% of control) in [5] was 108% [at 23.2 µM].
As for `Nc1nccc(Oc2ccc(NC(=O)c3c[nH]cc(-c4ccc(F)cc4)c3=O)cc2F)c1Cl`, in [9], the remaining parasite growth % (stronger effect = lower value) was found to be 7.57%. In addition, in test [6], the activity, percent of control turned out to be 18.6%. In addition, in test [7], the remaining proliferation (% of control), lower = more inhibition was determined as 1.21%. Further, the parasite growth, % of DMSO control in test [1] was determined as 4.72%. The compound also displayed a parasite growth remaining, % of DMSO control (lower = more inhibition) in test [2] of 50.4%. The parasite growth, % of control (lower = inhibition) in test [8] came to 8.39%. Also, the growth, % of control in test [3] worked out at 6.32%. Also, in [5], the viability (% of control) stood at 5.21%.
Compound `Cc1cc(Nc2cc(CN3CCOCC3)c3nc(C)c(Cc4ccc(Cl)cc4F)n3n2)n[nH]1` gave a parasite growth, % of DMSO control in test [1] of 6.44%. Besides, in test [2], the parasite growth remaining, % of DMSO control (lower = more inhibition) is 7.86%. Moreover, the parasite growth, % of control (lower = inhibition) in [8] was found to be 12.5%. In test [3], the growth, % of control stood at 5.44%. Moreover, the viability (% of control) in test [5] turned out to be 2.99%.
Taken in the same sequence, the figures for `CC[C@@]1(O)C(=O)OCc2c1cc1n(c2=O)Cc2cc3cc(O)ccc3nc2-1` were 13.5%, 12.6%, 16.8%, 5.75% and 3.68%.
`Nc1ncnc2c1c(-c1cccc(OCc3ccccc3)c1)cn2C1CC(CN2CCCC2)C1` (configuration not stated) had a parasite growth, % of DMSO control in test [1] of 5.35%. The same compound displayed a parasite growth remaining, % of DMSO control (lower = more inhibition) in test [2] of 7.32%. Moreover, in test [8], the parasite growth, % of control (lower = inhibition) stood at 9.07%. The growth, % of control in test [3] amounted to 8.63%. The viability (% of control) in [5] came to 1.43%.
Turning to `CN1CC[C@@H](c2c(O)cc(O)c3c(=O)cc(-c4ccccc4Cl)oc23)[C@@H](O)C1`, the remaining parasite growth % (stronger effect = lower value) in test [9] is 3.4%. In addition, in test [6], the activity, percent of control turned out to be 4.17%. Also, the parasite growth, % of DMSO control in [1] stood at 8.91%. The parasite growth remaining, % of DMSO control (lower = more inhibition) in [2] is 13.5%. The parasite growth, % of control (lower = inhibition) in test [8] came out at 9.93%. In addition, the viability (% of control) in test [5] turned out to be 5.59%.
